The whole screen tested about 200,000 compounds, of which about 720 (0.36%) were called active. Another 8% or so got no clear call; they are omitted. The call rests on the fitted dose curve; in most records, active means well fitted activation curve with a large enough effect; inconclusive means small, poorly fitted or top-dose-only effect, or effect the other way, or another doubt; inactive means flat fitted curve, though single readings scatter. The list shows a part of the results.
Potency means the concentration at half of the fitted maximal effect.

The target of this experiment is Lysosomal alpha-glucosidase (Homo sapiens) (UniProt P10253). The experiment can be described thus: qHTS Assay for Activators of Human alpha-Glucosidase as a Potential Chaperone Treatment of Pompe Disease. Further: nearly all actives have a fitted effect of over 80% in size. The following applies: purified enzyme, 4-MU-alpha-glucoside fluorescence, 20 min; series mostly up to 76.9 µM. A digest of the protocol:
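Compounds titrated up to 77 uM against 4 nM enzyme and 400 uM methylumbelliferyl substrate at room temperature, 20 min, pH 5.0. Basic stop, then 4-methylumbelliferone fluorescence (365/440 nm) normalized to no-enzyme and enzyme controls; Hill-equation AC50.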
On to `CCCCCCc1cc2cc(S(=O)(=O)c3ccc(F)cc3)c(=O)oc2cc1O`, for which the Potency is 31.6 µM (active).
On to `N#Cc1ccc2c(c1)nc1ccccn12`, for which the Potency was 35.5 µM (active).
As for `CC1OC(Oc2ccc3ccc(=O)oc3c2-c2c(O)ccc3cc(Oc4ccc5ccc(=O)oc5c4)c(=O)oc23)C(O)C(O)C1O` (configuration not stated), the Potency is 39.8 µM (active).
The same measure for `N#Cc1cc2ccccc2nc1N`: 39.8 µM (active).
As for `Cc1nc2cc3ccccc3cc2c(=O)[nH]1`, the figure is 25.1 µM (active); as for `Fc1ccccc1N1CC(c2ccccc2)C(c2cccs2)=N1` (configuration not stated), 35.5 µM (active).
As for `COC(=O)C1=CN(C)C=C(C(=O)OC)C1c1ccsc1`, the figure is 35.5 µM (active).
With `CCCn1c(=O)[nH]c(=O)c2c(C(=O)OCC)cc(-c3cccs3)nc21`, the Potency was 35.5 µM (active).
For `CCCC1(C)Nc2ccccc2-c2nc3ccccc3n21` (configuration not stated), the Potency was 31.6 µM (active).
As for `N#Cc1cc2c(=O)n3ccccc3nc2n(CCCN2CCOCC2)c1=O`, the figure is 35.5 µM (active); as for `O=c1oc2c(CN3CCOCC3)c(O)ccc2c2c1CCC2`, 25.1 µM (active); as for `CCCOc1ccc2cc(-c3ccccn3)c(=O)oc2c1`, 39.8 µM (active).
As to `FC(F)(F)c1cc(-c2cccs2)nc2ncnn12`, the Potency is 28.2 µM (active).
`C=CCn1c(=O)c(C#N)cc2c(=O)n3ccccc3nc21`: the Potency is 35.5 µM (active).
As to `CC(C)c1ccc2oc3nc(N)c(C(=O)O)cc3c(=O)c2c1`, the Potency was 35.5 µM (active).
For `Cc1cc(=O)oc2c(CN3CCC(C)CC3)c(O)c(Cl)cc12`, the Potency was 35.5 µM (active).
Turning to `CCCn1c(=O)c2c(C(=O)OCC)cc(-c3ccco3)nc2n(CCC)c1=O`, the Potency was 35.5 µM (active).
As for `Fc1ccc(C2CC(c3cccs3)=NN2c2ccccc2)cc1` (configuration not stated), the Potency is 31.6 µM (active).
As for `O=c1[nH]c(=O)n(Cc2ccccc2)c2nc(-c3ccco3)cc(C(F)(F)F)c12`, the figure is 31.6 µM (active); as for `COc1ccc2cc(/C=N/NC(=O)CN(c3ccccc3)S(=O)(=O)c3ccccc3)c(Cl)nc2c1`, 35.5 µM (active).
The same measure for `CCOC(=O)c1nc2nc(-c3cccs3)cc(C(F)(F)F)n2n1`: 14.1 µM (active); for `O=c1c(-c2nnc(SCc3ccc(Cl)cc3Cl)o2)cccn1Cc1ccccc1`: 35.5 µM (active); for `Cc1cc(=O)oc2c(CN3CC(C)OC(C)C3)c(O)c(Cl)cc12` (configuration not stated): 10 µM (active).
As to `CCCOc1ccc(C2C(C(=O)OC)=CN(CCOC)C=C2C(=O)OC)cc1`, the Potency was 35.5 µM (active).
As for `CCOC(=O)C1=CN(C)C=C(C(=O)OCC)C1c1ccsc1`, the figure is 31.6 µM (active); as for `CN(C)C(=O)COc1ccc2cc(-c3ccccc3)c(=O)oc2c1`, 35.5 µM (active); as for `CCN1CCN(Cc2c(O)c(Cl)cc3c(C)cc(=O)oc23)CC1`, 35.5 µM (active).
For `O=c1c(-c2nnc(SCc3ccc(Cl)c(Cl)c3)o2)cccn1Cc1ccccc1`, the Potency was 35.5 µM (active).
For the compound `CSc1cnc2c(=O)n(C)c(=O)[nH]c2n1`, the Potency is 35.5 µM (active).
On to `CCCCC1(C)Nc2ccccc2-c2nc3ccccc3n21` (configuration not stated), for which the Potency was 35.5 µM (active).
The same measure for `c1ccc2c(c1)NC1(CCCC1)n1c-2nc2ccccc21`: 31.6 µM (active); for `CCCCCCc1cc2cc(C(N)=O)c(=N)oc2cc1O`: 31.6 µM (active); for `COc1ccc(-c2cc(=Nc3c(C)n(C)n(-c4ccccc4)c3=O)c3ccccc3o2)cc1`: 35.5 µM (active).
As for `COc1cccc(C2CN(c3ccc(F)cc3F)N=C2c2cccs2)c1OC` (configuration not stated), the figure is 39.8 µM (active).
The same measure for `Nc1nc2nc(-c3cccs3)cc(C(F)(F)F)n2n1`: 28.2 µM (active); for `COc1ccc2c(c1)c1ncn(Cc3ccco3)c(=O)c1n2C`: 35.5 µM (active); for `O=c1oc2cc(Oc3c([N+](=O)[O-])cc(C(F)(F)F)cc3[N+](=O)[O-])ccc2c2c1CCCC2`: 35.5 µM (active).
`Cc1cccn2c(=O)c3cc(C#N)c(=O)n(CCCN4CCOCC4)c3nc12`: the Potency is 35.5 µM (active).
The same measure for `Cc1cc(N2CCOCC2)nc2ccc(NC(=O)CCC(=O)N3CCCC(C)C3)cc12` (configuration not stated): 39.8 µM (active); for `CCOc1ccc(C2C(C(=O)OC)=CN(CCOC)C=C2C(=O)OC)cc1`: 35.5 µM (active); for `O=c1oc2c(CN3CCOCC3)c(O)ccc2c2c1CCCC2`: 35.5 µM (active).
The same measure for `C=CCNC(=O)c1c(N)n(-c2cccc(S(N)(=O)=O)c2)c2nc3ccccc3nc12`: 25.1 µM (active).
As for `Nc1nc2nccc(-c3ccc(Cl)cc3)n2n1`, the figure is 22.4 µM (active); as for `COc1ccc(-c2cc(C(F)(F)F)n3nc(N)nc3n2)cc1`, 35.5 µM (active).
As for `Oc1ccc(N=Cc2ccc(-c3cccs3)s2)cc1`, the Potency was 31.6 µM (active).
As to `Cc1cc(N2CCOCC2)nc2ccc(NC(=O)CCC(=O)N3CCCCC3)cc12`, the Potency is 35.5 µM (active).
As to `COC(=O)c1nc2nc(-c3cccs3)cc(C(F)(F)F)n2n1`, the Potency was 35.5 µM (active).
With `COCCn1c(=O)[nH]c(=O)c2c(C(F)(F)F)cc(-c3cccs3)nc21`, the Potency was 28.2 µM (active).
As for `Cc1cc(=O)oc2c(CN3CCN(C)CC3)c(O)c(Cl)cc12`, the Potency was 35.5 µM (active).
In the case of `Nc1nc2nc(-c3ccc(Cl)cc3)cc(C(F)(F)F)n2n1`, the Potency is 31.6 µM (active).
The same measure for `Cc1cc(=O)oc2c(CN3CCCCC3)c(O)c(Cl)cc12`: 31.6 µM (active).
The same measure for `Nc1nc2nc(-c3ccc(F)cc3)cc(C(F)(F)F)n2n1`: 25.1 µM (active); for `COc1ccccc1C1CN(c2ccc(F)cc2F)N=C1c1cccs1` (configuration not stated): 28.2 µM (active).
The same measure for `CCCCCCc1cc2cc(C(=O)NCc3ccccc3)c(=N)oc2cc1O`: 35.5 µM (active); for `COc1ccccc1C1CN(c2ccccc2)N=C1c1cccs1` (configuration not stated): 39.8 µM (active).
As for `COCCN1C=C(C(=O)OC)C(c2cc(Br)c(OC)c(OC)c2)C(C(=O)OC)=C1`, the Potency is 35.5 µM (active).
`Cc1[nH]nc2c1-c1nc3ccccc3nc1C(C)(C)C2`: the Potency was 28.2 µM (active).
Consider `CCCCn1c(=O)[nH]c(=O)c2c(C(=O)OCC)cc(-c3cccs3)nc21`, for which the Potency is 35.5 µM (active).
As for `COc1ccc(-c2cc3ccc(OCc4nn[nH]n4)cc3oc2=O)cc1`, the figure is 35.5 µM (active); as for `COCCCNC(=O)c1c(N)n(-c2cccc(S(N)(=O)=O)c2)c2nc3ccccc3nc12`, 35.5 µM (active).
Turning to `Fc1ccc(N2N=C(c3cccs3)CC2c2ccccc2)cc1` (configuration not stated), the Potency was 31.6 µM (active).
The same measure for `O=c1c(-c2nnc(SCc3ccc(Cl)cc3)o2)cccn1Cc1ccccc1`: 39.8 µM (active).

(Values after PubChem BioAssay AID2242 (National Center for Advancing Translational Sciences (NCATS), 2010).)
